The source made the active and inactive calls. The calls were made as follows: active = hit-call score of the fitted dose curve at least 0.9, where 1 is the maximum; inactive = score below 0.9.
Tests used:
[1] = CCTE_Harrill_HTTr_Apoptosis_DMEM_12hr: (Pilot) CCTE's 12-hour Apoptosis Assessment for the High-Throughput Transcriptomics (HTTr) Platform, in MCF-7 cells cultured in DMEM + 10% fetal bovine serum, Harrill Lab (AID 2283982)
Method in brief: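 MCF-7 cells in DMEM + 10% FBS, exposed 12 h to an eight-point dilution series; caspase-3/7 activation imaged with CellEvent Green. Bidirectional fit versus DMSO.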

[2] = CCTE_Harrill_HTTr_Apoptosis_DMEM_24hr: (Pilot) CCTE's 24-hour Apoptosis Assessment for the High-Throughput Transcriptomics (HTTr) Platform, in MCF-7 cells cultured in DMEM + 10% fetal bovine serum, Harrill Lab (AID 2283983)
Method in brief: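 MCF-7 cells in DMEM + 10% FBS, eight-point dilution series, 24 h exposure. Caspase-3/7 activation imaged by high-content imaging with CellEvent Caspase 3/7 Green. Bidirectional curve fitting against DMSO baseline.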

[3] = CCTE_Harrill_HTTr_Apoptosis_PRF_DMEM_6hr: (Pilot) CCTE's 6-hour Apoptosis Assessment for the High-Throughput Transcriptomics (HTTr) Platform, in MCF-7 cells cultured phenol red-free DMEM + 10% charcoal-stripped fetal bovine serum, Harrill Lab (AID 2283984)
Text: This is a cell-based assay that evaluates apoptosis using high content imaging to evaluate activation of caspase-3/7 using the CellEvent Caspase 3/7 Green detection reagent in 384-well format.One of seven assay components measured from the CCTE_Harrill_HTTr_Apoptosis assay. This was part of a pilot experiment. This is a cell-based assay that evaluates apoptosis in MCF-7 cells cultured in phenol red-free DMEM + 10% charcoal-stripped fetal bovine serum. High content imaging is used to evaluate activation of caspase-3/7 using the CellEvent Caspase 3/7 Green detection reagent. Measurements are taken at 6 hours after chemical dosing in 384-well format.The assay component endpoint CCTE_Harrill_HTTr_Apoptosis_PRF_DMEM_6hr was analyzed with bidirectional fitting relation to DMSO as the negative control and baseline of activity. Using a type of viability reporter, gain-of-signal activity can be used to evaluate activation of caspase-3/7 using the CellEvent Caspase 3/7 Green detection reagent to understand changes in apoptosis. To generalize the intended target to other relatable targets, this assay endpoint is annotated to cell cycle, where the subfamily is apoptosis.
Chemicals were tested in MCF7 cells in an eight point dilution series with a six hour exposure duration.

[4] = CCTE_Harrill_HTTr_Apoptosis_PRF_DMEM_24hr: (Pilot) CCTE's 24-hour Apoptosis Assessment for the High-Throughput Transcriptomics (HTTr) Platform, in MCF-7 cells cultured in phenol red-free DMEM + 10% charcoal-stripped fetal bovine serum, Harrill Lab (AID 2283986)
Method in brief: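 MCF-7 cells in phenol red-free DMEM with 10% charcoal-stripped FBS, exposed 24 h across an eight-point dilution series. Caspase-3/7 activation imaged with CellEvent Green by high content imaging; bidirectional fitting against DMSO.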

Measured: outcome

CC1(C)NC(=O)N(c2ccc([N+](=O)[O-])c(C(F)(F)F)c2)C1=O
inactive: [1] | [2] | [3] | [4]
